Assay [1] relates to CHO. As to the kind of experiment: % viability of CHO cells (MTT); higher = less toxic. The note with it: 48 h. An outline of the steps: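 CHO cells were plated at 10^6 cells/well in 200 µL and allowed to attach overnight. Fresh medium with compound at 2 or 20 µM then replaced the old medium for 48 h. Percent viability, relative to untreated cells, came from a colorimetric tetrazolium (MTT) readout.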

The subject of assay [2] is HepG2-A16-CD81. Kind of assay: % inhibition of HepG2 viability (CellTiter-Glo); higher = more toxic. The note with it: 5 µM. On the technique in general: In ATP-based viability assays light output follows the ATP content of the culture.
The subject of assay [3] is Plasmodium falciparum NF54 stage IV/V gametocytes. Kind of assay: % inhibition of gametocyte viability (PrestoBlue); higher = more inhibition. Conditions: 48 h. An outline of the steps:
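In a single run, percent inhibition of gametocyte viability was calculated relative to vehicle and kill controls. The wells held 100 µL of Stage IV/V NF54 gametocytes at 2% gametocytaemia and 5% haematocrit, with compound at 1 or 5 µM. Plates stood at 37 °C in hypoxic conditions for 48 h. After that, 10 µL PrestoBlue was added for 2 h, and 70 µL of supernatant was transferred for fluorescence reading at 612 nm.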

Assay [4] deals with Plasmodium falciparum NF54 asexual blood stage. As to the kind of experiment: % inhibition of asexual blood stage proliferation (pLDH); higher = more inhibition. The note with it: 72 h. An outline of the steps:
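Percent inhibition of asexual proliferation, normalised to controls, was determined in a screen repeated on two separate occasions. Plasmodium falciparum NF54 ring-stage cultures (1% haematocrit, 2% parasitaemia) received compound at 2 or 20 µM and were incubated for 72 h at 37 °C under 4% CO2, 3% O2 and 93% N2. A colorimetric parasite lactate dehydrogenase readout at 620 nm gave survival.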

Assay [5] concerns Plasmodium falciparum NF54 stage IV/V gametocytes. As to the kind of experiment: % inhibition of gametocyte viability (ATP bioluminescence); higher = more inhibition. Conditions: 24 h. An outline of the steps: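 Enriched stage IV/V NF54 gametocytes were exposed to compound at 1 or 5 µM for 24 h at 37 °C in 96-well plates. Percent inhibition of gametocyte viability was derived from a bioluminescent ATP readout, normalised to controls within a single run.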

Assay [6] shares this test system. As to the kind of experiment: % inhibition of gametocyte viability (luciferase reporter); higher = more inhibition. The note with it: 48 h. The gist of the method:
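Percent inhibition was normalised to controls from a single run. Stage IV/V gametocytes of the NF54-Pfs16-GFP-Luc line, at 2% gametocytaemia and 2% haematocrit, were exposed to compound at 1 or 5 µM for 48 h at 37 °C under stationary, hypoxic conditions. Luminescence was then read from 30 µL lysate mixed with 30 µL Promega luciferin substrate on a GloMax-Multi+ reader with 10 s integration.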
Background: Reporter assays use an easily measured gene product as a stand-in for the process of interest.

In assay [7] the test system is Plasmodium berghei ANKA liver stage in HepG2-A16-CD81. Kind of assay: % inhibition of liver stage parasite viability (luciferase); higher = more inhibition. The note with it: 5 µM; 48 h. On the procedure: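 Single-concentration screen of the MMV Pandemic Response Box. P. falciparum NF54 asexual blood stages: pLDH assay, 72 h at 37 °C, 2 and 20 µM, n=2. Stage IV/V gametocytes (NF54): luciferase reporter (NF54-Pfs16-GFP-Luc, 48 h), ATP bioluminescence (24 h) and PrestoBlue (48 h) at 1 and 5 µM, n=1. P. berghei liver stage (luciferase in HepG2-A16-CD81, 48 h post infection) at 5 µM, n=4. All normalised to DMSO and kill controls as % inhibition.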

Here are results for ten molecules from the supplement of paper PMC7801607.

The structures appear in SMILES notation. Bounds are passed on as bounds.
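Throughout, for % inhibition of HepG2 viability (CellTiter-Glo): HepG2-A16-CD81 hepatoma cells plated as in the liver-stage assay but without sporozoites, with DMSO wells as negative and 25 µM puromycin as positive control.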

Turning to `CCOC(=O)N1CCN(c2ccc(Cl)cc2)CC1`, the “% viability of CHO cells” value in assay [1] (2 µM) worked out at 90.5%; in assay [1] (20 µM) it was 83.4%. In addition, in assay [2], the “% inhibition of HepG2 viability” value was -3.4%. Also, the “% inhibition of gametocyte viability” value in assay [3] (1 µM) is 17.5%; in assay [3] (5 µM), under 0%; in assay [5] (1 µM), under 0%; in assay [5] (5 µM) it was under 0%; in assay [6] (1 µM), under 0%; in assay [6] (5 µM), 8.21%. In addition, the entries for the “% inhibition of asexual blood stage proliferation” value in assay [4] (2 µM) and in assay [4] (20 µM) were 6.16% and 24.1%, respectively. The “% inhibition of liver stage parasite viability” value in assay [7] amounted to 29.3%.

Consider `CC(=O)O[C@H]1C[C@@]2(C)[C@@H](C[C@@H](O)[C@H]3[C@@]4(C)CC[C@@H](O)[C@@H](C)[C@@H]4CC[C@@]32C)/C1=C(\CCC=C(C)C)C(=O)O`, for which the “% viability of CHO cells” value in assay [1] (2 µM) came out at 108%; in assay [1] (20 µM), 97.1%. Also, the “% inhibition of HepG2 viability” value in assay [2] is -0.207%. The “% inhibition of gametocyte viability” value is under 0% in assay [3] (1 µM); 2% in assay [3] (5 µM); under 0% in assay [5] (1 µM); under 0% in assay [5] (5 µM); under 0% in assay [6] (1 µM); under 0% in assay [6] (5 µM). Further, the “% inhibition of asexual blood stage proliferation” value in assay [4] (2 µM) was 1.38%; in assay [4] (20 µM), 9.02%. Besides, the “% inhibition of liver stage parasite viability” value in assay [7] stood at 36.2%.

Regarding `CC(C)(C)NC(=O)[C@@H]1CN(Cc2cnc3occc3c2)CCN1C[C@@H](O)C[C@@H](Cc1ccccc1)C(=O)N[C@H]1c2ccccc2C[C@H]1O`, the “% viability of CHO cells” value in assay [1] (2 µM) came to 99.9%; in assay [1] (20 µM), 78.9%. In addition, the “% inhibition of HepG2 viability” value in assay [2] was determined as 4.33%. The “% inhibition of gametocyte viability” value was 30.9% in assay [3] (1 µM); 51.4% in assay [3] (5 µM); 1.91% in assay [5] (1 µM); under 0% in assay [5] (5 µM); 2.7% in assay [6] (1 µM); 15.5% in assay [6] (5 µM). For the same molecule, the figures for the “% inhibition of asexual blood stage proliferation” value in assay [4] (2 µM) and in assay [4] (20 µM) were 55.2% and 55.9%, respectively. For the same molecule, the “% inhibition of liver stage parasite viability” value in assay [7] came out at 36%.

With `c1ccc(Cn2c(-c3ccccn3)nc3ccccc32)cc1`, the “% viability of CHO cells” value came out at 75.8% in assay [1] (2 µM) and 117% in assay [1] (20 µM). The “% inhibition of HepG2 viability” value in assay [2] was 1.97%. Further, the “% inhibition of gametocyte viability” value in assay [3] (1 µM) is -0.335%; in assay [3] (5 µM), 3.56%; in assay [5] (1 µM), under 0%; in assay [5] (5 µM), under 0%; in assay [6] (1 µM), under 0%; in assay [6] (5 µM) it was 11.3%. In addition, the “% inhibition of asexual blood stage proliferation” value is 5.52% in assay [4] (2 µM) and 19.5% in assay [4] (20 µM). Also, in assay [7], the “% inhibition of liver stage parasite viability” value is -11%.

In the case of `O=C(Nc1ncc(Cc2cccc3ccccc23)s1)C1CCCCC1`, the “% viability of CHO cells” value in assay [1] (2 µM) is 83.3%; in assay [1] (20 µM) it was 53.3%. The “% inhibition of HepG2 viability” value in assay [2] turned out to be 7.25%. Moreover, the “% inhibition of gametocyte viability” value is 16.9% in assay [3] (1 µM); under 0% in assay [3] (5 µM); under 0% in assay [5] (1 µM); under 0% in assay [5] (5 µM); under 0% in assay [6] (1 µM); 0.604% in assay [6] (5 µM). The “% inhibition of asexual blood stage proliferation” value is 22.6% in assay [4] (2 µM) and 42.9% in assay [4] (20 µM). The “% inhibition of liver stage parasite viability” value in assay [7] is -13.3%.

With `Oc1cccc(C(Nc2nccs2)c2ccc3cccnc3c2O)c1` (stereo not given), the “% viability of CHO cells” value amounted to 57.5% in assay [1] (2 µM) and 42.1% in assay [1] (20 µM). For the same molecule, in assay [2], the “% inhibition of HepG2 viability” value was 9.72%. Also, the “% inhibition of gametocyte viability” value was 24.1% in assay [3] (1 µM); 65.5% in assay [3] (5 µM); under 0% in assay [5] (1 µM); 59.3% in assay [5] (5 µM); 7.2% in assay [6] (1 µM); 57.3% in assay [6] (5 µM). Also, the “% inhibition of asexual blood stage proliferation” value turned out to be 80% in assay [4] (2 µM) and 91.8% in assay [4] (20 µM). Besides, the “% inhibition of liver stage parasite viability” value in assay [7] is 20.6%.

`C=CCN(C(=O)OCc1ccc([N+](=O)[O-])cc1)C1CCN(CC[C@](C)(CN(C)S(=O)(=O)c2ccccc2)c2ccccc2)CC1`: the “% viability of CHO cells” value in assay [1] (2 µM) amounted to 129%; in assay [1] (20 µM) it was 122%. Also, the “% inhibition of HepG2 viability” value in assay [2] is -6.75%. Further, the “% inhibition of gametocyte viability” value is 4.29% in assay [3] (1 µM); 13.4% in assay [3] (5 µM); under 0% in assay [5] (1 µM); 32% in assay [5] (5 µM); 2.56% in assay [6] (1 µM); under 0% in assay [6] (5 µM). Besides, the results for the “% inhibition of asexual blood stage proliferation” value in assay [4] (2 µM) and in assay [4] (20 µM) were 59.7% and 78.9%, respectively. In addition, in assay [7], the “% inhibition of liver stage parasite viability” value was 42.2%.

For the molecule `Cc1c(CN(C)C(=O)/C=C/c2cnc3c(c2)C(C)(C)C(=O)N3)oc2ccccc12`, the “% viability of CHO cells” value turned out to be 105% in assay [1] (2 µM) and 87.2% in assay [1] (20 µM). In assay [2], the “% inhibition of HepG2 viability” value came out at 9.28%. For the same molecule, the “% inhibition of gametocyte viability” value in assay [3] (1 µM) was under 0%; in assay [3] (5 µM), 9.55%; in assay [5] (1 µM) it was under 0%; in assay [5] (5 µM), under 0%; in assay [6] (1 µM), under 0%; in assay [6] (5 µM) it was 15.2%. For the same molecule, the “% inhibition of asexual blood stage proliferation” value was 13.1% in assay [4] (2 µM) and 78.8% in assay [4] (20 µM). The “% inhibition of liver stage parasite viability” value in assay [7] is 11.2%.

Turning to `CC(C)Nc1nc2cc(Cl)c(Cl)cc2n1[C@H]1O[C@@H](CO)[C@H](O)[C@@H]1O`, the entries for the “% viability of CHO cells” value in assay [1] (2 µM) and in assay [1] (20 µM) were 71.9% and 56.9%, respectively. Moreover, the “% inhibition of HepG2 viability” value in assay [2] is -5.75%. Also, the “% inhibition of gametocyte viability” value is 17.6% in assay [3] (1 µM); 14% in assay [3] (5 µM); under 0% in assay [5] (1 µM); under 0% in assay [5] (5 µM); under 0% in assay [6] (1 µM); under 0% in assay [6] (5 µM). The “% inhibition of asexual blood stage proliferation” value in assay [4] (2 µM) worked out at 66.8%; in assay [4] (20 µM), 55.9%. Besides, the “% inhibition of liver stage parasite viability” value in assay [7] turned out to be 12.5%.

As for `N#CCN1C(=O)COc2cc(F)c(N3C(=O)c4ccccc4C3=O)cc21`, the “% viability of CHO cells” value turned out to be 91.1% in assay [1] (2 µM) and 99.3% in assay [1] (20 µM). Further, the “% inhibition of HepG2 viability” value in assay [2] was -3.69%. In addition, the “% inhibition of gametocyte viability” value in assay [3] (1 µM) was 3.4%; in assay [3] (5 µM), 2.45%; in assay [5] (1 µM), under 0%; in assay [5] (5 µM), under 0%; in assay [6] (1 µM), under 0%; in assay [6] (5 µM), 14.5%. Moreover, the “% inhibition of asexual blood stage proliferation” value in assay [4] (2 µM) is 8.98%; in assay [4] (20 µM) it was 14.8%. For the same molecule, the “% inhibition of liver stage parasite viability” value in assay [7] came to 14.6%.
